HT1080 IDH1KD tx: kills HT-1080 cells with IDH1 knockdown. HT-1080 IDH1 knockdown viability, ATP luminescence, 48 h. actives 2% (n = 360,000). Potency, µM (titrated, usually from 46.1 µM), for inactives: at the top dose activity, negative = toxicity, actives largely listed as cytotoxic;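 note: potency is the fitted concentration of half-maximal effect; 0% = DMSO wells and -100% = cell-free medium wells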
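Using the IDH1-knockdown HT-1080 line run in the same batch and compound series as the NT line, viability after 48 h at 37 °C was determined by CellTiter-Glo luminescence and expressed as % activity.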
IL1B secr inh: inhibitors of inflammasome signaling (IL-1 beta secretion) | THP-1 LPS/ATP IL-1B secretion, AlphaLISA, 16 h; hits give low values | activity change, % at 57.5 µM | actives 4.7% (n = 360,000); in the data active = activity change below about -50%; inconclusive = mostly about -30% to -49%
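THP-1 cells pretreated 1 hr with compounds (up to 57.5 uM final), then stimulated with LPS (250 ng/mL final) plus ATP (1.25 mM final); secreted IL-1B measured by AlphaLISA after 16 hr, decreased signal indicating inhibition.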
HT1080NT lethal: kills 2HG-producing HT-1080-NT fibrosarcoma cells. HT-1080-NT fibrosarcoma viability, CellTiter-Glo ATP luminescence, 48 h. Potency, µM (series often up to 46.1 µM), for the others: at the top dose activity, negative = less viability, most hits filed as cytotoxic. AID 686970. actives 1.6% (n = 360,000);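 note: NT is the 2HG producing partner of a matched IDH1 knockdown line; potency is the fitted concentration of half-maximal effect; 0% = DMSO-treated cells and -100% = media-only wells without cells; nearly all actives have a fitted effect of over 55% in size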
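Toxicity toward the 2HG-producing NT line was scored as %Activity, normalised to DMSO and no-cell wells, from CellTiter-Glo luminescence after 48 hours' treatment.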
DT40 TDP1 CPT: DT40-hTDP1 cell growth loss with CPT; chicken DT40 Tdp1-/-;hTDP1 cells + 20 nM CPT, ATP luminescence, 48 h; Potency, µM (highest dose often 46.2 µM), for the others: at the top dose activity change, negative = growth inhibition, hits mostly inhibitors; actives 12% (n = 420,000); AID 686979; note: potency is the fitted concentration of half-maximal effect; nearly all actives have a fitted effect of over 55% in size
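Chicken DT40 Tdp1-/- cells stably complemented with human TDP1 were seeded at 400 cells/well in medium containing 20 nM camptothecin, exposed to pin-transferred compounds, and grown at 37 °C for at least 48 hr. Viability was read as ATP luminescence.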
DT40 TDP1 no CPT: qHTS for Inhibitors of human tyrosyl-DNA phosphodiesterase 1 (TDP1): qHTS in cells in absence of CPT. actives 15% (n = 420,000). Potency, µM (highest dose often 46.2 µM), inactives show at the highest dose activity change, negative = growth inhibition, hits mostly inhibitors. DT40 Tdp1-/- hTDP1 cells, no CPT, ATP luminescence, 48 h; note: potency is the fitted concentration of half-maximal effect; nearly all actives have a fitted effect of over 55% in size
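Growth kinetics read by CellTiter-Glo luminescence after ≥48 hr at 37 °C. Cells: DT40 Tdp1-/- stably carrying human TDP1, 400 per well, compound exposure in the absence of CPT (DMSO vehicle).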
Active calls of the source: *; ? = inconclusive; . = no result shown; [ ] = remark or other dose. Shown are actives, neighbours in structure and some others; about 19% of the full set was active somewhere. Unless noted, calls come from the whole dose curve; as a rule, active = well fitted curve in the direction sought with a large enough effect; inconclusive = small, poorly fitted or top-dose-only effect, or another doubt; inactive = no such curve, though single readings can be large; an effect the other way counts as inactive or inconclusive. Unless noted, % is set by controls: 0 for no effect and ±100 for the full control effect.

SMILES	HT1080 IDH1KD tx	IL1B secr inh	HT1080NT lethal	DT40 TDP1 CPT	DT40 TDP1 no CPT
Cc1cccn2c(=O)cc(CSc3nnc(NC(=O)COc4ccc(F)cc4)s3)nc12	.	.	.	5%	-6%
COc1ccc(CNC(=O)c2ccc3c(c2)nc2n3CCCCC2)c(OC)c1	.	.	.	5%	-19%
CCCN(CCC)S(=O)(=O)c1ccc(C(=O)Nc2ccc(S(=O)(=O)Nc3nnc(CC)s3)cc2)cc1	-2%	17	-15%	-21%	?
CCC(C)NCCC(=O)Nc1ccc(Cl)c(S(=O)(=O)Nc2ccc(Cl)cc2)c1 (stereo not drawn)	15µM*	-51*	?	?	?
CC(C)(C)C(=O)c1c(N)[nH]c(C(=O)c2ccccc2)c1-c1c(F)cccc1F	-23%	-26	-6%	?	21µM*
C=CCn1c(=O)c2c(nc3n2CCCN3CCc2ccc(OC)c(OC)c2)n(C)c1=O	-5%	5	-3%	4%	-27%
COC(=O)c1cccc(NC(=S)Nc2ccccc2Cl)c1	17%	1	17%	0%	-1%
CCOC(=O)c1[nH]c(C)c(C(=O)OCc2ccc(C)cc2)c1C	15%	1	18%	-12%	-20%
CCc1ccc(C2NC(=S)NC3=C2C(=O)CC(C)(C)C3)cc1 (stereo not drawn)	-2%	-29	-6%	4%	-23%
COc1cc(NC(=O)C2CCN(S(=O)(=O)c3c(C)noc3/C=C/c3ccccc3F)CC2)cc(OC)c1OC	.	.	.	?	23µM*
CCOc1ccc(-c2cc(C(=O)N/N=C(\C)c3cccnc3)c3ccccc3n2)cc1	?	9	?	?	?
COc1ccc(Cc2c(-c3ccc(F)cc3)nc3cc(C)c(Br)c(C)n23)c(C)c1	-19%	81	-26%	?	18µM*
CCn1c(SC)nc2c([nH]c3ccccc32)c1=O	.	.	.	-22%	4%
O=C(CSc1nc2c([nH]c3ccccc32)c(=O)n1-c1ccccc1)N1CCOCC1	5%	0	1%	-6%	-17%
CC(=O)c1c(C)[nH]c(C(=O)OCc2ccccc2F)c1C	-15%	-7	-10%	15µM*	21µM*
CN1CCN(S(=O)(=O)c2ccc(NC(=O)Nc3cccc(Cl)c3)cc2)CC1	18µM*	-2	21µM*	?	?
O=c1nc(N2CCCC2)nc(N2CCCC2)[nH]1	7%	-12	9%	1%	0%
Cc1ccc(-n2nc(C(=O)N3CCN(c4cc(C)ccc4C)CC3)c3c4ccccc4n(C)c3c2=O)cc1	.	.	.	-15%	-1%
Cc1ccc(S(=O)(=O)Nc2cc(C(=O)NCCN(C)C)ccc2N2CCCCC2)cc1	?	?	?	?	16µM*
Cc1ccccc1OCC(=O)Nc1ccc2[nH]ncc2c1	12%	-14	24%	-6%	-27%
COc1ccc(CCNC(=O)c2ccc(Cn3c(SCc4ccccc4)nc4cccnc43)cc2)cc1	.	.	.	?	2.9µM*
Cc1c(C)n(Cc2ccccc2)c2ccc(C(=O)NC(C)c3ccccc3)cc12 (stereo not drawn)	.	.	.	16µM*	16µM*
Cc1cc(-c2c(C)[nH]n(-c3ccc(Cl)cc3)c2=O)n[nH]1	?	148	?	7.3µM*	13µM*
CN(Cc1nc(Cc2ccccc2F)no1)CC1(N2CCOCC2)CCCCC1	1%	-15	3%	-4%	?
CCCCCCNC(=O)CCCCCNS(=O)(=O)c1ccc(OC)cc1	-2%	-24	-3%	18µM*	?
SMILES	HT1080 IDH1KD tx	IL1B secr inh	HT1080NT lethal	DT40 TDP1 CPT	DT40 TDP1 no CPT
O=C(COc1ncnc2ccccc12)c1ccc2c(c1)OCCO2	7%	-15	12%	0%	?
CCc1ccc(NC(=O)CC2C(=O)N(c3ccc(OC)cc3)C(=O)N2CCOC)cc1 (stereo not drawn)	0%	0	-5%	-9%	11%
O=C(O)C(=O)/C(=C\c1cccc2ccccc12)c1ccc2ccccc2n1	?	17	?	?	18µM*
O=C(CSc1ncnc2c1cnn2-c1ccccc1)NC1CCS(=O)(=O)C1 (stereo not drawn)	9%	-11	11%	-28%	8.2µM*
Cc1[nH]n(-c2ccc([N+](=O)[O-])cc2)c(=O)c1C=NCCN1CCN(C(=O)c2ccc(Br)cc2)CC1	?	?	?	18µM*	15µM*
C=CCn1c(C)cc(C(=O)COC(=O)c2cncc(Br)c2)c1C	0%	3	-2%[9.24 µM]	18µM*	?
COc1ccc(NC(=O)C2=C(C)Nc3ncnn3C2c2ccc[nH]2)cc1 (stereo not drawn)	.	.	.	2%	-10%
Cc1cccn2c(=O)c3cc(C(=O)NCC4CCCO4)c(=N)n(CCN4CCOCC4)c3nc12 (stereo not drawn)	-7%	-51*	1%	12%	-14%
CCOC(=O)Cc1csc(NC(=O)c2ccc(OC)c(OC)c2)n1	-3%	3	5%	?	?
Cc1ccc(N2CC(NC(=O)C3CC3)CC2=O)cc1 (stereo not drawn)	0%	6	5%	21%	0%
COc1ccc(CNCc2cccc(Oc3ccccc3)c2)cc1	?	-80*	-22%	-13%	?
Cc1ccc(Cl)cc1NC(=S)N(CCCN1CCN(C)CC1)Cc1cccs1	?	-9	-20%	1%	-16%
COCCCNC(=O)C(C)n1c2ccccc2c2cnn(C)c(=O)c21 (stereo not drawn)	.	.	.	-16%	-21%
O=C(NCCc1ccccc1)c1cnc2sc(N3CCCCC3)nn2c1=O	.	.	.	8.2µM*	21µM*
CCc1ccc2cc3c(cc2n1)C(=O)c1ccccc1-3	-1%	3	2%	-22%	?
COC(=O)C1=C(C)NC2=C(C(=O)c3ccccc32)C1c1cccc(OC)c1 (stereo not drawn)	-1%	-19	13%	-24%	5%
Fc1cccc(Cc2noc(CN3CCOCC3)n2)c1	0%	-5	0%	-12%	3%
Cc1ccc(NC(=O)c2ccc3c(c2)OCO3)cc1S(=O)(=O)N1CCOCC1	-1%	4	1%	?	?
CCC(=O)NC(c1cccs1)c1ccc2cccnc2c1O (stereo not drawn)	?	112	?	2.9µM*	4.6µM*
Cc1ccc(NC(=O)C2CCN(S(=O)(=O)c3c(C)noc3/C=C/c3ccco3)CC2)nc1	-4%	0	-1%	?	18µM*
O=C(Cn1c(=O)c2cccn2c2ccc(F)cc21)N1CCN(c2ccc(F)cc2)CC1	-1%	-5	-4%	?	?
COCCNC(=O)C1(C)CCN(C(=O)c2ccc3ccccc3n2)C1 (stereo not drawn)	16%	5	22%	6%	-22%
CCc1cccc(C)c1NC(=O)CN1C(=O)C2(SCC(=O)N2c2cccc(F)c2)c2ccccc21 (stereo not drawn)	.	.	.	-29%	-23%
O=C(NC(Cc1ccccc1)C(=O)NC(Cc1ccccc1)C(=O)O)c1ccccc1 (stereo not drawn)	15%	31	16%	5%	0%

Screening results as filed in PubChem BioAssay.
